Source: PubChem BioAssay (Tox21)
Results filed as inconclusive are left out. Active and inactive are the calls of the source. Unless noted, the call rests on the fitted dose curve; in most records, active means well fitted curve in the direction sought with a large enough effect in the repeat runs; inconclusive means weak or mixed curves; inactive means no such curve, though single readings can be large; an effect the other way counts as inactive or inconclusive.

Tests used:
[1] = qHTS assay for small molecules that induce genotoxicity in human embryonic kidney cells expressing luciferase-tagged ATAD5 (AID 651632); further: nearly all actives have a fitted effect of over 15% in size
How it was run: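 Reporter cells (HEK293T) express luciferase-tagged ATAD5, a protein that accumulates after DNA damage. Treat 16 hr at 37C/5% CO2, add Amplite, wait 30 min at RT, and read luminescence.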

[2] = qHTS assay for small molecule agonists of the p53 signaling pathway - cell viability (AID 651633; calls by dose curve;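 further: p53RE-bla HCT reporter cells with a stable beta-lactamase p53 reporter; series mostly up to about 83 µM; nearly all actives have a fitted effect of over 30% in size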)
How it was run: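 p53RE-bla cells were treated with compound for 16 hours at 37 C. Cytotoxicity was then measured as CellTiter-Glo luminescence after 30 min at room temperature.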

[3] = qHTS assay for small molecules that induce genotoxicity in human embryonic kidney cells expressing luciferase-tagged ATAD5 - cell viability (AID 651634; calls by dose curve; further: nearly all actives have a fitted effect of over 25% in size)
How it was run: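 Seeding of 2,000 HEK293T ATAD5-luciferase cells per well preceded pin-tool compound transfer. Plates sat 15.5 hr at 37C under 5% CO2, then fluorescence was read after 30 min with CellTiter-Fluor.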

[4] = qHTS assay for small molecule disruptors of the mitochondrial membrane potential - cell viability (AID 720634; calls by dose curve;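 further: human HepG2 liver cancer cells; series mostly up to about 83 µM; nearly all actives have a fitted effect of over 20% in size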)
How it was run: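 Measuring cytotoxicity alongside mitochondrial potential, the screen quantified ATP by luminescence in HepG2 cells after 1 hr compound incubation and a 30 min room-temperature CellTiter-Glo step.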

[5] = qHTS assay for small molecule disruptors of the mitochondrial membrane potential (AID 720635); further: potency means the concentration at half of the fitted maximal effect
How it was run: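 HepG2 cells exposed to compound 1 hr at 37C, then Mito-MPS dye 30 min. Ratio read of aggregate (540/590 nm) versus monomer (490/535 nm) fluorescence.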

[6] = qHTS assay to test for compound auto fluorescence at 590 nm (red) in HepG2 cells (AID 720674)
How it was run: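 Seeding: 2,000 HepG2 cells/well, MEM/10% FBS, overnight 37 C. Dosing: compound vs DMSO. Incubation: 1 hr, 37 C, 5% CO2. Read: fluorescence 540 ex/590 em, Rose Bengal sodium as red reference.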

[7] = qHTS assay to test for compound auto fluorescence at 535 nm (green) in HepG2 cells (AID 720675)
[8] = qHTS assay to test for compound auto fluorescence at 460 nm (blue) in HEK293 cells (AID 720678)
How it was run: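 Auto fluorescence in the blue band was quantified as triamterene equivalency. HEK293 cells were seeded at 2,000/well, dosed after a 4-5 hr attachment, and kept overnight at 37C before the 405/460 nm reading.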

[9] = qHTS assay to test for compound auto fluorescence at 590 nm (red) in HEK293 cells (AID 720679)
How it was run: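 Autofluorescence equivalency to Rose Bengal sodium, 540/590nm, in HEK293 cells exposed overnight to 23 nL compound per well.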

[10] = qHTS assay to test for compound auto fluorescence at 535 nm (green) in HEK293 cells (AID 720680)
[11] = qHTS assay to test for compound auto fluorescence at 460 nm (blue) in HEK293 cell free culture (AID 720681)
How it was run: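 Compounds were added to cell-free DMEM with 10% FBS and fluorescence read directly. The blue channel used 405 nm excitation and 460 nm emission, with triamterene as the reference fluorophore.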

[12] = qHTS assay to test for compound auto fluorescence at 535 nm (green) in HEK293 cell free culture (AID 720682)
How it was run: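 Green-channel intensity (Ex/Em 485/535 nm) was recorded from compound-treated wells containing only DMEM with 10% FBS. Fluorescein provided the equivalency standard.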

[13] = qHTS assay to test for compound auto fluorescence at 590 nm (red) in HEK293 cell free culture (AID 720683)
How it was run: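 Cell-free wells of DMEM with 10% FBS received compound, and intrinsic fluorescence was read at excitation/emission 540/590 nm. Values expressed as equivalence to Rose Bengal sodium.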

[14] = qHTS assay to test for compound auto fluorescence at 590 nm (red) in HepG2 cell free culture (AID 720684)
How it was run: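 Compounds are added to culture medium (MEM, 10% FBS) lacking cells, then fluorescence is read at excitation 540 nm, emission 590 nm, with Rose Bengal sodium as the equivalency standard.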

[15] = qHTS assay to test for compound auto fluorescence at 460 nm (blue) in HepG2 cell free culture (AID 720685)
How it was run: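 Compound (23 nL) or DMSO pinned into cell-free MEM with 10% FBS; blue fluorescence read at 405/460 nm excitation/emission, expressed as auto-fluorescence equivalency to triamterene.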

[16] = qHTS assay to test for compound auto fluorescence at 535 nm (green) in HepG2 cell free culture (AID 720686)
[17] = qHTS assay to test for compound auto fluorescence at 460 nm (blue) in HepG2 cells (AID 720687)
How it was run: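 HepG2 cells in MEM with 10% FBS, attached overnight at 37 C, were exposed to compound or DMSO for 1 hr at 37 C, 5% CO2. Blue fluorescence was read at 405/460 nm, with triamterene as reference fluorophore.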

[18] = target: Glucocorticoid receptor (Homo sapiens) (UniProt P04150); test: qHTS assay to identify small molecule agonists of the glucocorticoid receptor (GR) signaling pathway (AID 720691; active means well fitted activation curve with a large enough effect in the signal ratio in the repeat runs, not every such curve was filed as active; the % refers to the signal ratio)
How it was run: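 Reporter read-out: fluorescence intensity following 2 h room-temperature LiveBLAzer B/G FRET substrate loading. Prior step: GR-bla HeLa cells held 4 h, then treated 18 h at 37 C.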

[19] = qHTS assay for small molecule agonists of the p53 signaling pathway (AID 651631; calls by dose curve; further: nearly all actives have a fitted effect of over 15% in size)
How it was run: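 We treat p53RE-bla HCT-116 cells with compounds for 16 h at 37 °C, add LiveBLAzer B/G FRET substrate for 2 h at room temperature, and measure fluorescence intensity.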

[20] = target: Glucocorticoid receptor (Homo sapiens) (UniProt P04150); test: qHTS assay to identify small molecule antagonists of the glucocorticoid receptor (GR) signaling pathway (AID 720692; active means well fitted inhibition curve with a large enough effect in the signal ratio in the repeat runs, not every such curve was filed as active; the % refers to the signal ratio)
How it was run: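 Dexamethasone (5 nM final) stimulated a stably integrated GRE-beta-lactamase reporter in HeLa cells during 18 h co-incubation with compounds; signal was quantified as fluorescence intensity of B/G FRET substrate after 2 h.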
On the % scale 0 is the no-effect control and ±100 the full control effect.

Chain of Glucocorticoid receptor (Homo sapiens) (P04150 whole entry, looked up): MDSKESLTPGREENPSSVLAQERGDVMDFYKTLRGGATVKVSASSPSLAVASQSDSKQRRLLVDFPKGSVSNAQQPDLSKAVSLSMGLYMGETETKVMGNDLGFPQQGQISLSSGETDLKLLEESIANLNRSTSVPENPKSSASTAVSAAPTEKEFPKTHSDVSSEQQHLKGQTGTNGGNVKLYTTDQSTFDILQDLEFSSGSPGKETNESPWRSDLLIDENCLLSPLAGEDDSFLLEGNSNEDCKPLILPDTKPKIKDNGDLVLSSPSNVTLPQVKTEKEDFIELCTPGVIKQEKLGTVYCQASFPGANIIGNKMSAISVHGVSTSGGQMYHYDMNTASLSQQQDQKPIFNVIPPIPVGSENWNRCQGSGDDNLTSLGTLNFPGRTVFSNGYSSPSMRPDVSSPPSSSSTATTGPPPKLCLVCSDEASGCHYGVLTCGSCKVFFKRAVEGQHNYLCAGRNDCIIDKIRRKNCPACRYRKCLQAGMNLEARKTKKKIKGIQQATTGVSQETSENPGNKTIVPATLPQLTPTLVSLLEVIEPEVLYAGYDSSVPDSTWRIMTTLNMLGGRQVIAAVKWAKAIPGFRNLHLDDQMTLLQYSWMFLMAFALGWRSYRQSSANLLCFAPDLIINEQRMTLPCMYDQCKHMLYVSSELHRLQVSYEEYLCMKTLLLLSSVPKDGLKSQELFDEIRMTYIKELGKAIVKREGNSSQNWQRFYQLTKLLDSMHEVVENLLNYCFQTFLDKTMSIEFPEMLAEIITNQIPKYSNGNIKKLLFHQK

O=C(c1ccccc1)c1ccc(O)cc1
inactive: Potency [1] | Potency [2] | Potency [3] | outcome [4] | outcome [6] | outcome [7] | Potency [8] | outcome [9] | outcome [10] | Potency [11] | outcome [12] | outcome [13] | outcome [14] | Potency [15] | outcome [16] | Potency [17] | Potency [18]
active: Potency [5] 27.6 µM

CCCCOC(=O)CCCCC(=O)OCCCC
inactive: Potency [1] | Potency [2] | Potency [3] | outcome [4] | Potency [5] | outcome [6] | outcome [7] | Potency [8] | outcome [9] | Potency [11] | outcome [12] | outcome [13] | outcome [14] | Potency [15] | Potency [17] | Potency [18]

COc1ccc(C)cc1
inactive: Potency [19] | Potency [2] | Potency [3] | outcome [4] | outcome [6] | outcome [7] | Potency [8] | outcome [10] | Potency [11] | outcome [12] | outcome [14] | outcome [16] | Potency [17] | Potency [18]

CCCC(=O)OC(=O)CCC
inactive: Potency [19] | Potency [2] | Potency [3] | outcome [4] | Potency [5] | outcome [7] | Potency [8] | outcome [9] | outcome [10] | Potency [11] | outcome [12] | outcome [13] | outcome [14] | Potency [17]

CC1=CC[C@@]23C[C@@H]1C(C)(C)[C@@H]2CC[C@H]3C
inactive: Potency [19] | Potency [2] | Potency [3] | outcome [4] | outcome [6] | outcome [7] | Potency [8] | outcome [9] | outcome [10] | Potency [11] | outcome [12] | outcome [14] | Potency [15] | outcome [16] | Potency [17] | Potency [18] | Potency [20]

CCSC(=O)N(CC)CC
inactive: Potency [19] | Potency [2] | Potency [3] | outcome [4] | outcome [6] | outcome [7] | outcome [9] | Potency [11] | outcome [12] | outcome [14] | Potency [15] | Potency [17] | Potency [18] | Potency [20]

CC(=O)OC(C)C[N+](C)(C)C (stereo unspecified)
inactive: Potency [19] | Potency [2] | Potency [3] | outcome [4] | fluorescence, relative to Rose Bengal [6] 0.553% [at 18.6 µM] | fluorescence, % of fluorescein control [7] 0.0253% [at 18.6 µM] | fluorescence, % of triamterene [8] -0.423% [at 18.6 µM] | fluorescence, % of fluorescent control [9] -0.334% [at 18.6 µM] | fluorescence, % of fluorescent control [11] -0.0614% [at 18.6 µM] | activity change [12] -0.0135% [at 18.6 µM] | fluorescence, % of fluorescent control [13] 0.423% [at 18.6 µM] | fluorescence, % of Rose Bengal [14] -0.229% [at 18.6 µM] | fluorescence, % of fluorescent control [15] -0.0627% [at 18.6 µM] | fluorescence, % of fluorescein control [16] -0.0048% [at 18.6 µM] | fluorescence, % of fluorescent control [17] -0.0338% [at 18.6 µM] | Potency [18] | Potency [20]

CC1CCCC(=O)C1=O (stereo unspecified)
inactive: Potency [19] | Potency [2] | outcome [4] | Potency [5] | outcome [6] | outcome [7] | Potency [8] | outcome [9] | outcome [10] | Potency [11] | outcome [12] | outcome [14] | Potency [15] | outcome [16] | Potency [17] | Potency [18]
